# PLK1 PBD block: inhibitors of human PLK1 polo-box domain binding; Plk1 PBD binding of FITC phosphopeptide, fluorescence polarization; Potency, µM, inactives show max response, negative = inhibition, hits mostly inhibitors; actives 2.8% (n = 360,000); also: series mostly up to about 57 µM; % is scaled to controls: 0 for no effect and ±100 for the full control effect; nearly all actives have a fitted effect of over 65% in size
# GCN5L2 inh: blocks human GCN5L2 histone acetyltransferase | AID 504327 | Potency, µM (doses to about 58.9 µM), for the others: at the highest dose activity change, negative = inhibition, most hits filed as inhibitors | actives 0.21% (n = 390,000) | Q92830 | GCN5L2 HAT assay, ThioGlo1 CoA-SH fluorescence; also: % is scaled to controls: 0 for no effect and ±100 for the full control effect
# Target sequence (Q92830 whole entry, looked up): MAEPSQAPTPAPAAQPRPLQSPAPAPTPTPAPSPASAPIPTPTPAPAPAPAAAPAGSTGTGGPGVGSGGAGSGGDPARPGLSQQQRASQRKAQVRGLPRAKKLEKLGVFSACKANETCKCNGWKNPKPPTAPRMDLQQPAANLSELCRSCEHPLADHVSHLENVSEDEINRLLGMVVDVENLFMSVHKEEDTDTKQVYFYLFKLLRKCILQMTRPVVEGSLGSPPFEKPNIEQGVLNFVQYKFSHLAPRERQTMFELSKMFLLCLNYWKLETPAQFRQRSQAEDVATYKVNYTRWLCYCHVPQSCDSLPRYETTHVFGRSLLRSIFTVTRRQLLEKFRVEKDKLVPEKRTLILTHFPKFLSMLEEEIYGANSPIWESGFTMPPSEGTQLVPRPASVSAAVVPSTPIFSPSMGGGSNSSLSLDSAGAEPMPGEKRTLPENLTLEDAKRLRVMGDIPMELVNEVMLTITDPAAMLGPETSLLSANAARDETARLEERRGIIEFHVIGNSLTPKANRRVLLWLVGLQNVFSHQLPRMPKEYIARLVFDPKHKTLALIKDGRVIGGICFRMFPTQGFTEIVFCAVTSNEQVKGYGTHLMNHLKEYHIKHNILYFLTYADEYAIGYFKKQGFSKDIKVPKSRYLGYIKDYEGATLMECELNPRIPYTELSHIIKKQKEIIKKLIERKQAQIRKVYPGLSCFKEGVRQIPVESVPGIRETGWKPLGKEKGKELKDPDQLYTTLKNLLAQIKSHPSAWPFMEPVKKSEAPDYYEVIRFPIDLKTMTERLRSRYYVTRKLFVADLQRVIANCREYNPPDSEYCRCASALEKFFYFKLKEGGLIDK
#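 Fluorescence readout, Ex340nm/Em540nm: ThioGlo1 (50uM final) reacts with free CoA thiol released as 20nM GCN5L2 acetylates H3(1-25) peptide (75uM) using acetyl-CoA (70uM). Compound and enzyme sat 15 min beforehand; 20 min room-temperature reaction.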
# GLS inh: inhibitors of human glutaminase (GLS) | O94925 | GLS enzymatic activity, qHTS titration | Potency, µM (series often up to 45.5 µM), without a hit: at the top dose activity change, negative = inhibition, actives largely listed as inhibitors | actives 0.21% (n = 410,000) | AID 624170; also: % is scaled to controls: 0 for no effect and ±100 for the full control effect
#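 Two-point fluorescence kinetic (t0, 30 min RT) for hKGA; glutamate detected via glutamate oxidase–HRP–Amplex Red. Substrate: 1 mM L-glutamine solution; buffer 45 mM KH2PO4, pH 8.2.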
# VDR inh: vitamin D3 receptor (human) inhibition; Potency, µM, inactives show max response, negative = inhibition, actives largely listed as inhibitors; P11473; VDR-SRC2-3 peptide fluorescence polarization, 2 h; actives 0.93% (n = 400,000); also: % is scaled to controls: 0 for no effect and ±100 for the full control effect
#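 The screen uses fluorescence polarization to detect compounds that interfere with recruitment of the SRC2-3 coactivator peptide to VDR; plates are read after 2 h at room temperature.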
# PKM2 act: PKM2 (human) enzyme activation. purified PKM2, Kinase-Glo ATP luminescence, activation; response scale: 0% is enzyme alone, no compound. Potency, µM (series often up to 57.5 µM), for the others: top-dose activation, most hits filed as activators. actives 0.34% (n = 260,000). AID 1631; also: % is scaled to controls: 0 for no effect and ±100 for the full control effect; nearly all actives have a fitted effect of over 55% in size
#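 Purified hPK-M2 (>95% pure) converted ADP (0.1 mM final) to ATP with 0.5 mM PEP in 50 mM imidazole pH7.2, KCl, MgCl2, Tween 20, BSA; 1 h at room temperature. ATP detected by Kinase-Glo luminescence.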
# Mito fusion act: mitochondrial division inhibition or fusion activation; AID 485298; Potency, µM (doses to about 46.1 µM), inactives show at the top dose growth rescue (activation), hits mostly activators; actives 0.23% (n = 320,000); S. cerevisiae fusion-defective mutant growth rescue, CellTiterGlo 48 h; also: % of control where 0% means no effect; nearly all actives have a fitted effect of over 45% in size
#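 Temperature-sensitive fusion-defective S. cerevisiae (e.g. fzo1-1, mgm1-5) were grown with compound in YPEG medium (3% ethanol, 3% glycerol) for 48 hours at 37C. Growth rescue was measured as viability by CellTiterGlo luminescence after 10 minutes at ambient.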
# * = called active by the depositor; ? = inconclusive; . = no result shown; ! = not active in a repeat; [ ] = remark or other dose. Hits are enriched below; roughly 3.4% of the tested compounds scored in any of these assays. Calls follow the shape of the dose curve; as a rule, active = well fitted curve in the direction sought with a large enough effect; inconclusive = small, poorly fitted or top-dose-only effect, or another doubt; inactive = no such curve, though single readings can be large; an effect the other way counts as inactive or inconclusive. Potency is read from the fitted curve at half-maximal effect.
SMILES,PLK1 PBD block,GCN5L2 inh,GLS inh,VDR inh,PKM2 act,Mito fusion act
CCOC(=O)CN(c1ccccn1)S(=O)(=O)c1ccccc1,0%,-7%,6%,5%,2%,-4%
CCOc1ccc(CCNC(=O)c2ccc3c(=O)[nH]c4c(C(=O)NC(C)C)sc(=S)n4c3c2)cc1,?,-18%,?,-1%,.,1%
CC(=O)c1cccc(NC(=O)CSc2ccc(-c3ccco3)nn2)c1,?,-23%,0%,?,9%,11%
COc1ccc(N2CCN(CC(=O)N3CCC(C)CC3)CC2)cc1,-9%,-3%,49%,8%,-2%,-2%
Cc1nccn1-c1c([N+](=O)[O-])c(=O)n(C)c2ccccc12,-7%,-4%,5%,-2%,3%,-9%
CCc1nnc(NC(=O)C2CCCN(C(=O)c3ccoc3)C2)s1 (stereo not drawn),.,.,.,-20%,.,.
O=c1oc2cc(O)ccc2s1,-19%,-3%,34%,28µM*!,.,22%
O=C(NCc1ccco1)c1cc2cc(Br)ccc2o1,11µM*,-13%,-20%,89µM*,-5%,1%
Cc1cccc(-n2c3nc(=O)[nH]c(=O)c-3cc3cc([N+](=O)[O-])ccc32)c1,11µM*,2%,5%,-29%,-2%,-4%
Cc1nc2scc(C)n2c(=O)c1S(=O)(=O)NCc1ccccc1Cl,-13%,0%,-2%,1%,.,8%
COc1ccc(S(=O)(=O)N2CCOCC2)cc1NC(=O)CSc1n[nH]c(C(C)C)n1,27µM*,-7%,-12%,1%,-1%,4%
COc1cccc(C=Nc2cc(C(C)C)c(O)cc2C)c1O,-22%,.,41%,50µM*,.,.
Cc1cc(C)c(NC(=O)Cn2nnc(-c3nc(-c4ccccc4)no3)c2N)c(C)c1,.,15%,-13%,11%,.,.
CC(C)C[C@@H](CNCC(=O)[C@H](CC(C)C)NC(=O)c1[nH]cnc1C(=O)N[C@H](CN)CC(C)C)NC(=O)c1nc[nH]c1C(=O)N[C@@H](Cc1ccccc1)C(=O)O,21µM*,.,-13%,?,.,.
COc1ccc(C(O)c2nc3ccccc3n2C(C)C)cc1 (stereo not drawn),24µM*,-15%,22%,?,-2%,2%
COc1ccc(N2C(=O)CC(Sc3nc(C)c4c(n3)CCCC4)C2=O)cc1 (stereo not drawn),-14%,5%,5%,-8%,-1%,-12%
N#CC(=C1Nc2ccccc2N1)S(=O)(=O)c1ccccc1,3.4µM*,-15%,?,50µM*,-4%,1%
COc1cc(/C=C/C(=O)c2ccccc2O)cc(OC)c1OC,?,-7%,18%,32µM*,6%,13%
O=[N+]([O-])c1cc(S(=O)(=O)Nc2cccc(C(F)(F)F)c2)ccc1-n1nnc2ccccc21,27µM*,?,7%,10%,0%,5%
COC(=O)c1ccc(C(NC(=O)OCc2ccccc2)/C(=C/[C@@H](C)C(=O)NC2CCCCC2)c2cccnc2)cc1 (stereo partly drawn),.,.,.,.,-5%,.
CCC1Sc2ccc(S(=O)(=O)CCC(=O)Nc3ccc(C(=O)OC)cc3)cc2NC1=O (stereo not drawn),15µM*,-3%,4%,?,.,11%
Nc1cc(S(=O)(=O)Nc2ccccc2Cl)ccc1N1CCCC1,-6%,-5%,24%,10%,0%,6%
O=C(CS(=O)(=O)c1ccccc1)c1cc2cc(F)ccc2oc1=O,15µM*,-10%,?,18%,.,-3%
Cc1ccc(C)n1C1CCS(=O)(=O)C1 (stereo not drawn),-4%,-1%,-4%,-8%,-2%,-6%
Oc1cccc(-c2nc3ccccc3s2)c1,-18%,-3%,15%,-6%,-3%,15%
SMILES,PLK1 PBD block,GCN5L2 inh,GLS inh,VDR inh,PKM2 act,Mito fusion act
CC(=O)c1ccc(NS(=O)(=O)c2ccc(N)cc2)cc1,30µM*,10%,1%,?,9%,8%
COc1ccc(CCCC(=O)Nc2ccccc2F)cc1,-5%,-1%,-4%,7%,-6%,1%
c1ccc(-c2csc3nnc(SCc4ccc5c(c4)OCO5)n23)cc1,21µM*,0%,?,79µM*,0%,4%
COc1ccc(C(C)NS(=O)(=O)Cc2ccccc2)cc1 (stereo not drawn),-11%,1%,3%,-10%,-3%,3%
S=c1[nH]c(-c2ccc(Cl)cc2)cs1,9.5µM*,-21%,-6%,?,3%,-4%
CN1CCN(CCc2ccc(Cl)c(Cl)c2)CC1,.,2%,.,6%,.,.
Cc1ccc2nc(-c3ccccn3)c(Nc3ccccc3C)n2c1,-14%,-6%,11%,-7%,6%,-5%
O=C1C=C(c2ccccc2)C[C@@H](c2ccc(Cl)cc2)C1,?,-2%,5%,-10%,.,?
Cc1[nH]c(=S)[nH]c(=O)c1Cc1c(O)ccc2ccccc12,?,.,7%,-29%,.,.
N#Cc1nc(-c2ccc(OCc3ccc(Cl)cc3)cc2)oc1N1CCCC1,.,.,.,-18%,.,.
CN(CC(=O)Nc1ccccc1C(=O)Nc1ccccc1)C1CCCCC1,6%,-7%,6%,3%,.,.
CN1C(=O)C(N=Nc2ccc([N+](=O)[O-])cc2)SC1=S (stereo not drawn),13µM*,.,5%,-1%,.,.
Cc1onc(-c2c(F)cccc2Cl)c1C(=O)N[C@@H]1C(=O)N2C(C(=O)O)C(C)(C)S[C@H]12 (stereo partly drawn),-13%,-3%,11µM*,-8%,.,1%
COc1cccc(-c2cncnc2Nc2ccccc2)c1,.,?,.,40µM*,.,.
Cc1ccc(NS(=O)(=O)c2cc(NC(=O)c3ccc4c(c3)NC(=O)CS4)ccc2C)c(C)c1,9.5µM*,-12%,-28%,?,1%,4%
Cc1nc(NC(=O)CCc2ccccc2)sc1C,15µM*,-20%,2%,89µM*,1%[11.5 µM],-2%
CCOC(=O)/C(C#N)=C/c1cn(CCC(=O)O)nc1-c1ccc(Cl)cc1,-8%,-9%,8%,-18%,5%,-5%
Cc1ccc(NC(=O)CNC(=O)N2CC(=O)Nc3ccccc32)cc1F,7.5µM*,-2%,29%,?,.,8%
Cc1ccc(C(=O)NCC(=O)OCC(=O)/C=C2\N(C)c3ccccc3C2(C)C)cc1C,30µM*,-7%,44%,?,1%,3%
